D1 potentiator: enhances dopamine response at the human D1 receptor; P21728; HEK293 TREx D1 cells, calcium flux, dopamine EC20 potentiation; potentiation, % at 10 µM; actives 0.036% (n = 360,000); AID 504651; in the data active = potentiation above about 30%; also: 0% is about no effect
Target sequence (P21728 whole entry, looked up): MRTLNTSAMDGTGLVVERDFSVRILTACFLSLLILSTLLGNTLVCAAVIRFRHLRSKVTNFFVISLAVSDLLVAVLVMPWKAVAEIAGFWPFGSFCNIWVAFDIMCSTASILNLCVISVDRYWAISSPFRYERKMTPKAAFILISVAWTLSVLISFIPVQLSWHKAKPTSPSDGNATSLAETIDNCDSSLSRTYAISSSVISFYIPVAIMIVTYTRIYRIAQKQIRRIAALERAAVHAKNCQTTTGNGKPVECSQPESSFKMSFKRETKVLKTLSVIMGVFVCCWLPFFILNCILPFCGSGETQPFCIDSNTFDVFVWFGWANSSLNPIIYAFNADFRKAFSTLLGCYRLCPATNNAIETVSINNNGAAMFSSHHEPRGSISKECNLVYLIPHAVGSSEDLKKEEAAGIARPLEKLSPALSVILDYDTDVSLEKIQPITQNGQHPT
DRD3 antagonist: antagonists of human D3 dopamine receptor; AID 652054; D3R cells, DiscoveRx beta-arrestin luminescence, antagonist mode; hits give low values; actives 2.5% (n = 360,000); P35462; max response, negative = inhibition, %; in the data active = max response below about -50%; inconclusive = no clear call, values can overlap the other calls; also: % is scaled to controls: 0 for no effect and ±100 for the full control effect
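Cells plated overnight at 1500 cells/well, then exposed to library compounds with dopamine controls for 90 minutes at 37 degrees C. DiscoveRx reagent added for 30–60 minutes at room temperature; luminescence read, quantitative HTS format.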
D1 antag: human D1 dopamine receptor antagonism. P21728. HEK293 TREx D1 cells, calcium flux, dopamine EC80; hits give low values. actives 3.2% (n = 360,000). activity change, negative = inhibition, % at 10 µM. AID 504652; in the data active = activity change below about -30%; also: % is scaled to controls: 0 for no effect and ±100 for the full control effect
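Kinetic fluorescence of a calcium dye serves as the read-out. D1-expressing Hek293 Trex cells, induced overnight at 30 C, are exposed to compound for 180 s before an EC80 dopamine addition, then read 180 s further.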
D1 agonist: agonists of human D1 dopamine receptor. P21728. HEK293 T-REx D1 cells, calcium flux, agonist mode. activation, % at 2 µM. actives 1% (n = 360,000). AID 504660; in the data active = activation above about 30%; also: 0% is about no effect
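Inducible HEK293 T-REx D1 cells, force-coupled to calcium signalling, were plated at 4000 cells/well with tetracycline and held overnight at 30 C. After no-wash calcium dye loading, compound-evoked calcium rise over 180 s flagged agonists.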
D3 ag: activates the human D3 dopamine receptor | P35462 | D3R DiscoveRx beta-arrestin cells, luminescence, 90 min | max activation, % | actives 0.58% (n = 410,000); in the data active = max activation above about 30%; also: 0% is about no effect
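Agonist-mode cell screen: cells plated at 1500/well and incubated overnight at 37 °C, then exposed to library compounds for 90 min at 37 °C. Detection reagent was added for 30–60 min at room temperature, and luminescence was read.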
* = called active by the depositor. The list is not random: actives were taken first. Their share in the collection is about 6%.

What do the screens show for `CCc1cc2c(NCCN3CCCCC3)ncnc2s1`?
D1 potentiator: 0.5; DRD3 antagonist: -86.3*; D1 antag: 18.2; D1 agonist: 4.2; D3 ag: -10.7

How did CCc1nnc(SC(CC)C(=O)NCCOC)c2cc3occc3n12 (centres undefined) do in these assays?
D1 potentiator: -0.8; D1 antag: -13.0; D1 agonist: 0.9; D3 ag: -1.9

What do the screens show for `Cc1ccccc1NS(=O)(=O)c1ccc(S(=O)(=O)N2CCCC2)cc1`?
DRD3 antagonist: 4.3; D3 ag: 1.2

Results for COc1ccc(S(=O)(=O)N2CCC(C(=O)NCCC3=CCCCC3)CC2)cc1OC ?
D1 potentiator: -7.2; DRD3 antagonist: 19.3; D1 antag: -43.0*; D1 agonist: 0.6; D3 ag: -2.7

Results for CCOc1ccc(/C(O)=C2\C(=O)C(=O)N(CCN(C)C)C2c2cc(OC)ccc2OC)cc1Cl (centres undefined) ?
DRD3 antagonist: 25.2; D3 ag: -1.5

Results for CCc1ccc(S(=O)(=O)c2nnn3c2nc(N(CC)Cc2ccccc2)c2cc(Cl)ccc23)cc1 ?
D1 potentiator: -0.6; D1 antag: -1.2; D1 agonist: -0.5; D3 ag: -10.5

Results for Cc1cc(C)cc(C(=O)N(CCc2ccccc2)C2CC3CCC(C2)N3C)c1 (centres undefined) ?
D1 potentiator: -0.6; DRD3 antagonist: -5.7; D1 antag: -31.0*; D1 agonist: 8.9; D3 ag: -11.4

What do the screens show for `O=C(NNC(=S)NC(=O)c1ccc(F)cc1)c1ccncc1`?
DRD3 antagonist: 0.0; D3 ag: -11.9

What do the screens show for `Cc1ccc(NC(=O)Cn2ccn(-c3ccccc3)c(=O)c2=O)cc1`?
D1 potentiator: -1.6; D1 antag: 6.5; D1 agonist: -1.7; D3 ag: 0.8

Results for Nc1nc(CN2CCN(c3cccc(Cl)c3)CC2)nc(N2CCCc3ccccc32)n1 ?
D1 potentiator: -0.3; DRD3 antagonist: -76.7*; D1 antag: 5.4; D1 agonist: -0.2; D3 ag: 16.4

How did CCOc1ccc(CNC(=O)CCCn2c(=O)c3cccn3c3ccc(F)cc32)cc1 do in these assays?
D1 potentiator: 5.0; D1 antag: -3.6; D1 agonist: 4.4; D3 ag: 4.2

Results for Fc1ccccc1N1CCN(Cc2cc(-c3ccccc3)on2)CC1 ?
D1 potentiator: -0.7; DRD3 antagonist: -87.7*; D1 antag: -27.2; D1 agonist: 2.4; D3 ag: -5.3

What do the screens show for `O=c1oc2ccccc2c2c1C(c1ccc(Cl)cc1)Nc1ccc3ccccc3c1-2` (centres undefined)?
D1 potentiator: -2.2; DRD3 antagonist: -23.3; D1 antag: -64.1*; D1 agonist: 1.2; D3 ag: 1.0

What do the screens show for `COc1cc(OC)cc(-c2ncc3ccccn23)c1`?
D1 potentiator: 5.2; DRD3 antagonist: -57.7*; D1 antag: -0.9; D1 agonist: -2.6; D3 ag: -8.5

Results for O=C(Nc1ccc(Oc2cccnc2)cc1)C1CCN(Cc2ccc(F)cc2)CC1 ?
D1 potentiator: -3.2; DRD3 antagonist: -11.1; D1 antag: -25.3; D1 agonist: 35.7*; D3 ag: -25.6

Results for CCOC(=O)N1CCc2c(sc3c2c(=O)n(-c2ccc(CC)cc2)c(=O)n3Cc2ccc(F)cc2Cl)C1 ?
D1 potentiator: -1.6; D1 antag: 17.1; D1 agonist: 1.9; D3 ag: -11.5

Results for COc1cc(OC)c2c(-c3ccccc3)cc(=O)oc2c1C(CCN1CCCCC1)c1ccc(N(C)C)cc1 (centres undefined) ?
D1 potentiator: 0.7; DRD3 antagonist: -27.5; D1 antag: -16.9; D1 agonist: 9.7; D3 ag: -7.3

What do the screens show for `O=C(CN1CCN(C/C=C/c2ccccc2)CC1)NC(=O)NC1CCCCC1`?
D1 potentiator: -0.5; DRD3 antagonist: -65.4*; D1 antag: -7.5; D1 agonist: 5.6; D3 ag: -5.5

How did O=C(NCC(c1ccco1)N1CCN(c2ccccc2F)CC1)c1ccco1 (centres undefined) do in these assays?
D1 potentiator: -2.5; DRD3 antagonist: 2.1; D1 antag: -20.7; D1 agonist: 2.1; D3 ag: 38.5*

Results for COc1ccccc1C(=O)Nc1ccccc1N1CCN(S(C)(=O)=O)CC1 ?
D1 potentiator: -6.7; DRD3 antagonist: 50.9; D1 antag: -36.9*; D1 agonist: 18.1; D3 ag: 0.6

What do the screens show for `CCCCC(=O)Nc1ccc2c(c1)nc(CCN1CCN(c3ccccn3)CC1)n2C`?
D1 potentiator: -5.0; DRD3 antagonist: -28.4; D1 antag: -5.6; D1 agonist: 3.8; D3 ag: 44.0*

What do the screens show for `COc1ccc(-c2nc3scc(CCNS(=O)(=O)c4ccc5c(c4)OCCO5)n3n2)cc1`?
D1 potentiator: -2.7; D1 agonist: 9.9; D3 ag: 10.2

How did O=C(CN1C(=O)N/C(=C\c2ccccc2OCc2ccc(C(=O)O)cc2)C1=O)Nc1ccc(F)cc1 do in these assays?
DRD3 antagonist: -22.8; D1 antag: -5.2; D1 agonist: 3.1; D3 ag: 3.8

Results for Cc1cccn2c(=O)c(C=NCc3ccccc3)c(NCCO)nc12 ?
D1 potentiator: -2.8; DRD3 antagonist: -71.8*; D1 antag: 8.3; D1 agonist: 0.0; D3 ag: -6.4

Results for CCN(C(=O)CSc1nc2ccccc2c2nc(CCn3c(C)nc4ccccc43)nn12)c1cccc(C)c1 ?
D1 potentiator: -2.5; D1 antag: -7.2; D1 agonist: 4.1; D3 ag: 1.4

How did COc1cc(OC)c2c(-c3ccccc3)cc(=O)oc2c1C(CCN1CCCC(C)C1)c1ccc2c(c1)OCO2 (centres undefined) do in these assays?
D1 potentiator: -5.5; DRD3 antagonist: -69.8*; D1 antag: -27.6; D1 agonist: 10.2; D3 ag: -50.8

Results for COc1ccc(C(=O)N2CCC(C(=O)NCc3ccccn3)CC2)cc1 ?
D1 potentiator: -11.8; DRD3 antagonist: 10.2; D1 antag: -30.9*; D1 agonist: 4.0; D3 ag: 3.6

How did Cc1ccc(S(=O)(=O)NCc2ccccc2)cc1 do in these assays?
D1 potentiator: 9.5; DRD3 antagonist: 9.6; D1 antag: -17.6; D1 agonist: 3.3; D3 ag: 9.3

Results for COc1ccc(OC)c(NC(=O)Cn2c(=O)cc(C)c3c(C)nn(-c4cccc(Cl)c4C)c32)c1 ?
D1 potentiator: -2.8; D1 antag: 1.9; D1 agonist: 1.4; D3 ag: 8.0

Compound activity deposited in PubChem by National Center for Advancing Translational Sciences (NCATS).
